Data published in PubChem BioAssay AID1492 (National Center for Advancing Translational Sciences (NCATS), 2009).
Inconclusive results are not listed. Active and inactive are the calls of the source. The call rests on the fitted dose curve; in most records, active means well fitted inhibition curve with a large enough effect; inconclusive means small, poorly fitted or top-dose-only effect; inactive means flat fitted curve, though single readings scatter.

Target: Muscarinic acetylcholine receptor M1 (Rattus norvegicus) (UniProt P08482)
Test: Counterscreen Concentration-Response Assay for Antagonists of the Neuropeptide S Receptor: Muscarinic Receptor Calcium Signal Transduction.
Excerpt: NIH Chemical Genomics Center [NCGC] NIH Molecular Libraries Probe Production centers Network [MLPCN] MLPCN Grant: X01-DA026210-01 Assay Submitter (PI): Heilig, Markus Alexander NCGC Assay Overview: Neuropeptide S receptor (NPSR), previously known as GPR154, is a recently de-orphanized G protein coupled receptor. Its endogenous ligand is the 20 amino acids peptide Neuropeptide S (NPS). […] NPS and its receptor are found in various tissues. Specifically they are highly expressed in brain areas that have been implicated in modulation of arousal, stress and anxiety. […] This change in intracellular calcium can be detected using a calcium indicator dye on a calcium imaging plate reader system (FDSS). […]
NCGC Assay Protocol Summary: A Chinese hamster ovary (CHO) cell line stably expressing muscarinic acetylcholine M1 receptor (CHO-M1) was obtained from ATCC and maintained in F-12 Kaighn's media (Invitrogen, Carlsbad, CA, 21127) supplemented with 10 % FBS, 100 units/ml penicillin, 100 ug/ml streptomycin and 250 ug/ml geneticin at 37C, 5% CO2 in a humidified atmosphere. […] The assay was performed on a FDSS-7000 kinetic plate reader in 1536-well format. The maximums of kinetic fluorescence responses were converted into text files using the instrument's software data export utility. […] AC50 values were determined from concentration-response data modeled with the standard Hill equation. […]

## O=c1[nH]c(=O)n(CCC2=CCCCC2)c(O)c1C=NC1CCN(Cc2ccccc2)CC1
  outcome: inactive
